The results in this text go back to ChEMBL document CHEMBL3988442, “University of Dundee, Small-Polar-MMV Screening Library” (2021).

Molecules are shown by their SMILES. For some of these results: Entries with a potency or affinity are not part of this list.

Common to all, as to set-up: scale not given: direction of the effect not stated beside the values
The target in assay [1] is Protein translocase subunit SecA (Escherichia coli (strain K12)) (UniProt P10408). Briefly: Assay to Identify E. coli SecA ATPase Inhibitors. In kind it is functional. Conditions: 30 µM.
Assay [2] deals with T1, Ubiquitin-activating enzyme e1, putative (Leishmania donovani (strain BPK282A1)) (UniProt E9BSI1).
T1 sequence (whole entry): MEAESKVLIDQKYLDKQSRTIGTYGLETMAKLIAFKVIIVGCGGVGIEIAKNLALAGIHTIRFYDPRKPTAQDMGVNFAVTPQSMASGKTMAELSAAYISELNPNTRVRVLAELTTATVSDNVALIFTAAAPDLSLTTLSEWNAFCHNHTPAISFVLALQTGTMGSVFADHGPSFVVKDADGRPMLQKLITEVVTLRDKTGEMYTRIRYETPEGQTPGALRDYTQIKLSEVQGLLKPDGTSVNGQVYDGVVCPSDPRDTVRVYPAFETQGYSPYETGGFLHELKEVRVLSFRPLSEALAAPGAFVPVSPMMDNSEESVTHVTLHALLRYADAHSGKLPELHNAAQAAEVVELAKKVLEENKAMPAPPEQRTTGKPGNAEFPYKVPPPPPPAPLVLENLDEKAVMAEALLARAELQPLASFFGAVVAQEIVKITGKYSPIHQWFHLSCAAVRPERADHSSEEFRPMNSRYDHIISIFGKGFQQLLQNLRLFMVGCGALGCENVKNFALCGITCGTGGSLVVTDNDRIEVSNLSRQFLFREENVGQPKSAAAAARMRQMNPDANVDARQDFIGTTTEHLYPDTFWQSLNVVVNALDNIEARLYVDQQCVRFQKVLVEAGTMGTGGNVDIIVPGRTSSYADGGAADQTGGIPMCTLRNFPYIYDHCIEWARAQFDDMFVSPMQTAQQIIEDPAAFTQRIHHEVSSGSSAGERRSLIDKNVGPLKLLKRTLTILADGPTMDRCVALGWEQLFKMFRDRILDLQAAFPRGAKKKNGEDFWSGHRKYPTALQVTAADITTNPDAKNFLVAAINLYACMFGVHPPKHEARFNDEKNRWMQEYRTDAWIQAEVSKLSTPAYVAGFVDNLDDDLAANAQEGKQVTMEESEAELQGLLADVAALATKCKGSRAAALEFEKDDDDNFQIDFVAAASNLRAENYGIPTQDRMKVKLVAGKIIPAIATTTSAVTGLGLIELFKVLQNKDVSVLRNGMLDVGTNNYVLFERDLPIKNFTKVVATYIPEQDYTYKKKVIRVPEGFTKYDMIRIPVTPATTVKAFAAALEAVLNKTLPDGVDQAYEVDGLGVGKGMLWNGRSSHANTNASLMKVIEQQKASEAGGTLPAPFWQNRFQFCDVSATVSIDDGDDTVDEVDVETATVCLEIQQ
Description: Leishmania donovani Ubiquitin Activating Enzyme (LdE1). The class given is functional. Conditions: 30 µM.

The target in assay [3] is AMP-activated protein kinase, AMPK (Homo sapiens) (UniProt P54646+O43741+P54619+Q9UGJ0+Q9Y478+Q13131+Q9UGI9). Briefly: AMP-dependent Kinase enzyme assay. An in vitro enzyme assay that detects ADP turnover that is directly proportional to AMPK activity. This uses naive AMPK that is activated during the assay with MK-8722. The class given is functional. Conditions: 30 µM.

Assay [4] addresses Sialic acid-binding Ig-like lectin 9 (Homo sapiens) (UniProt Q9Y336). Description: Hs-Siglec9 ALPHAscreen SOP 20170721. Conditions: 10 µM.
In another assay the test system is Trypanosoma cruzi. Description: Trypanosoma cruzi phosphomannomutase and mannose-1-phosphate guanylyltransferase assay. In kind it is functional. Conditions: 10 µM.
In assay [5] the target is T2, Arginase-2, mitochondrial (Homo sapiens) (UniProt P78540).
T2 sequence (whole entry): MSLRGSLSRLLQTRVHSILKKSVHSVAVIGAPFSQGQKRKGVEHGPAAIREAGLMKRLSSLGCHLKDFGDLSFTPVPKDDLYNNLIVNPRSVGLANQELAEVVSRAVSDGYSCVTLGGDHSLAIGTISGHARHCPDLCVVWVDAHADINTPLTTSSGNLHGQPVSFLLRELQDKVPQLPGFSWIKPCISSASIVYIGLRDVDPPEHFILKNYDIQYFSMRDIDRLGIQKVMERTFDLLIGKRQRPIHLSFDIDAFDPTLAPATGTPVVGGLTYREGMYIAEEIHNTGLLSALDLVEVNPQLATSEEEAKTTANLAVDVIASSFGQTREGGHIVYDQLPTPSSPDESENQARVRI
Description: in vitro enzyme assay to detect the production of urea directly proportional to the activity of Arginase II. Note: in the data most compounds retested in dose-response had high values. The class given is functional. As to conditions: 33.3 µM.

In assay [6] the target is T3, Proteasome subunit beta (Trypanosoma cruzi) (UniProt O96673).
T3 sequence (whole entry): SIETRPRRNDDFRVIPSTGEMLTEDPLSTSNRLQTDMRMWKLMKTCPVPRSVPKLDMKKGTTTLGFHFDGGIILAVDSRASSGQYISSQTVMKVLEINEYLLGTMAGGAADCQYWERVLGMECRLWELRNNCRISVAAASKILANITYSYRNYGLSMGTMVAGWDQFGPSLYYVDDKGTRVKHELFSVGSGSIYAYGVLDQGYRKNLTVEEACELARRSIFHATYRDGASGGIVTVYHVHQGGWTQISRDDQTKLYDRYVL
Description: Trypanosoma cruzi proteasome chymotrypsin-like activity (TcProtChymo) assay. Note: in the data most compounds retested in dose-response had high values. The class given is functional. Conditions: 9.37 µM.

For the next assay, the species on record is Homo sapiens. Briefly: To identify inhibition of the IFN signalling (Jak-Stat) pathway via expression of an eGFP reporter gene under the control of an IFN-stimulated response element (ISRE) containing MxA promoter. The class given is functional. As to conditions: 30 µM.
Assay [7] concerns the target T4, Tyrosyl-tRNA synthetase, putative (Trypanosoma cruzi (strain CL Brener)) (UniProt Q4DSP6).
T4 sequence (whole entry): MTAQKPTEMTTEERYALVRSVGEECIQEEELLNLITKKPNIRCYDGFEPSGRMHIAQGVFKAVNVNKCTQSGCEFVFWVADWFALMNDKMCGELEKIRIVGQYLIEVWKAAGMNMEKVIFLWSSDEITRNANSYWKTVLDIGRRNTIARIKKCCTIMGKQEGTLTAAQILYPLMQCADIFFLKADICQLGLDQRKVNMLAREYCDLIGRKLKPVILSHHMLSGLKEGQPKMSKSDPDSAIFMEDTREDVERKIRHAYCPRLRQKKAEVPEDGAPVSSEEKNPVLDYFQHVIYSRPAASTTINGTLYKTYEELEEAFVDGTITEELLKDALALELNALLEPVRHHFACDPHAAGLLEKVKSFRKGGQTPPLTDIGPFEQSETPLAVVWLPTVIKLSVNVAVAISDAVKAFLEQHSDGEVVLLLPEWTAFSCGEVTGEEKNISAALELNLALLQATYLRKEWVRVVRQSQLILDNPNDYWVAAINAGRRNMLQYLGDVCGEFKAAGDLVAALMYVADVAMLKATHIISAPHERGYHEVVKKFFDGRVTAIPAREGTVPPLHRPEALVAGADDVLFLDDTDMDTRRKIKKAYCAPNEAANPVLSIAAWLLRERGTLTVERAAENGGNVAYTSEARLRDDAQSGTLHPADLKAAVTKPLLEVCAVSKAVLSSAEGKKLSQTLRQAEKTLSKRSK
Briefly: Trypanosoma cruzi tyrosyl tRNA synthetase (TcYRS) _High Tyrosine SOP. Note: in the data most compounds retested in dose-response had high values. Conditions: 30 µM. In kind it is functional.

Assay [8] deals with T4, Tyrosyl-tRNA synthetase, putative (Trypanosoma cruzi (strain CL Brener)). Description: Trypanosoma cruzi tyrosyl tRNA synthetase (TcYRS) SOP. In kind it is functional. Conditions: 30 µM.
In assay [9] the target is Chromo domain-containing protein 1 (Saccharomyces cerevisiae (strain ATCC 204508 / S288c) (Baker's yeast)) (UniProt P32657). Description: ScCHD-1 Enzyme Inhibition Assay. Note: in the data most compounds retested in dose-response had high values. In kind it is functional. As to conditions: 30 µM.
Chromo domain-containing protein 1 (Saccharomyces cerevisiae (strain ATCC 204508 / S288c) (Baker's yeast)), sequence (P32657 whole entry, the tested form may be a part): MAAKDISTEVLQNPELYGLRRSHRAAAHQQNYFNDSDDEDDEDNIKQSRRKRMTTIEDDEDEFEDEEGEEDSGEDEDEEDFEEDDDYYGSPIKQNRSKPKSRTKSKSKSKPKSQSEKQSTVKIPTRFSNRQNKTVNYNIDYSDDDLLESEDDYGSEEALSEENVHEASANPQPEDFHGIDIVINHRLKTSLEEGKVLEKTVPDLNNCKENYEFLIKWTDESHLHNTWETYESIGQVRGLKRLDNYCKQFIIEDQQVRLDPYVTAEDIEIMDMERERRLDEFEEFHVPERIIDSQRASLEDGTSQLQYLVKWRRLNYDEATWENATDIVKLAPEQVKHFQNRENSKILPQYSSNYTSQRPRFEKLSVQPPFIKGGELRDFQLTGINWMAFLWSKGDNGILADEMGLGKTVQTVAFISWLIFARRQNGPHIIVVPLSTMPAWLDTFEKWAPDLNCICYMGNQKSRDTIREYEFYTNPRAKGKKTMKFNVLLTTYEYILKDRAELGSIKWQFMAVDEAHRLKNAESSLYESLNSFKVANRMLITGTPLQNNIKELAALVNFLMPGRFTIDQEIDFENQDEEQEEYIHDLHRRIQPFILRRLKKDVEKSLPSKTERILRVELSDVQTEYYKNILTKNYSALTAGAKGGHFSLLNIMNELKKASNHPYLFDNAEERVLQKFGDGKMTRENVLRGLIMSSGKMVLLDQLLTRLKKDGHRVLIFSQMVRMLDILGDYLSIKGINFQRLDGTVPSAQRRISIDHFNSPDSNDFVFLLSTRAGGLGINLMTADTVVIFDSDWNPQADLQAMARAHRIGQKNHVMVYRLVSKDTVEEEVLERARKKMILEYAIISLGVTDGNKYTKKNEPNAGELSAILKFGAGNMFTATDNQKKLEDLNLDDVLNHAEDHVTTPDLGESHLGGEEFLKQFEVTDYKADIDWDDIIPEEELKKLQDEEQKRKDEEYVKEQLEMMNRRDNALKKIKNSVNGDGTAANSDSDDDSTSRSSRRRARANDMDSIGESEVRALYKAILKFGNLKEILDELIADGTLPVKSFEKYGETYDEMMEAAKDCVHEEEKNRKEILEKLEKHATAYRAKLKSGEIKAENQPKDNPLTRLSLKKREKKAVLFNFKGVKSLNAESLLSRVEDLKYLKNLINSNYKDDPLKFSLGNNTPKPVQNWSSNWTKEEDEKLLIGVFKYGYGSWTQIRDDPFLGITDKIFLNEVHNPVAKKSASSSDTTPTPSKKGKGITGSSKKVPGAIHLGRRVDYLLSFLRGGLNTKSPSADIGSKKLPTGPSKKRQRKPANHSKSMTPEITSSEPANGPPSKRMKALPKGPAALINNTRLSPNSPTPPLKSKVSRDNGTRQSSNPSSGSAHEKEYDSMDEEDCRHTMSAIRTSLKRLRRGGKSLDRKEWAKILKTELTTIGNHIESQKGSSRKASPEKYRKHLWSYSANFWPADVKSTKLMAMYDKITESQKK

Sialic acid-binding Ig-like lectin 9 (Homo sapiens), sequence (Q9Y336 whole entry): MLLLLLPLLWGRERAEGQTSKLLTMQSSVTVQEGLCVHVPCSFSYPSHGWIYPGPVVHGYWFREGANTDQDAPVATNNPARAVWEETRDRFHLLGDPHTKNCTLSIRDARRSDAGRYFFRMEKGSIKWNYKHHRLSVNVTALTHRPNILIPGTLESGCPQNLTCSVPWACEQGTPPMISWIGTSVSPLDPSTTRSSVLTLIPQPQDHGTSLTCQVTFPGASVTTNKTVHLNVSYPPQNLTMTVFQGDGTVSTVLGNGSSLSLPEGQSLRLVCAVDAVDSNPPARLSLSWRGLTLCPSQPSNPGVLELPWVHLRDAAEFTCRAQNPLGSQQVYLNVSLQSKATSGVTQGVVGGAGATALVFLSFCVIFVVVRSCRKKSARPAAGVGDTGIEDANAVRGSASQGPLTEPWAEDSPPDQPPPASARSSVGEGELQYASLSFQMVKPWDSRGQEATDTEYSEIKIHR
Protein translocase subunit SecA (Escherichia coli (strain K12)), sequence (P10408 whole entry): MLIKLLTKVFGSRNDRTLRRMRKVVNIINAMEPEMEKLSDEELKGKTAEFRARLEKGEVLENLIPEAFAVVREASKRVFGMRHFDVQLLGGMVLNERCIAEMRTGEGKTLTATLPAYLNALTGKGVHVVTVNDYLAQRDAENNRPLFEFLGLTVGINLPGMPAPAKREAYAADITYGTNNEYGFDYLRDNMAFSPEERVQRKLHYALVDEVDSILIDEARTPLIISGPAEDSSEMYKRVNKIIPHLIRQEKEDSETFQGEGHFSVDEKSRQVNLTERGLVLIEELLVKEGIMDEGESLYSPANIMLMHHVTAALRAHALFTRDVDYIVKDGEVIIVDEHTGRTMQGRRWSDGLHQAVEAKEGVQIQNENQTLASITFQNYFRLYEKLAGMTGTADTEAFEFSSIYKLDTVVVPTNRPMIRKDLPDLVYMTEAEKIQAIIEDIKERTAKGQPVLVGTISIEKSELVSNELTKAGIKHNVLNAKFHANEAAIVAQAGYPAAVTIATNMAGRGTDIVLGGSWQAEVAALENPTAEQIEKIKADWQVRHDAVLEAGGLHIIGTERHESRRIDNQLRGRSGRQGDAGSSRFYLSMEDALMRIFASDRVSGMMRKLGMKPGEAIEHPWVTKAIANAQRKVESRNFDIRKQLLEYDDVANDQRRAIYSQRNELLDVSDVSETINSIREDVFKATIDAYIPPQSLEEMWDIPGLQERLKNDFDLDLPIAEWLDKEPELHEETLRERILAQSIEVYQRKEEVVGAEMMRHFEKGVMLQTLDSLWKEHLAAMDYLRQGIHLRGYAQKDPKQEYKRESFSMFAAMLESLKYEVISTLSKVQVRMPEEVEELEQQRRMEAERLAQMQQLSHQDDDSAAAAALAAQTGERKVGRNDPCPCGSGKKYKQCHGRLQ

In the case of `CS(=O)(=O)NC[C@]12COC[C@H]1CN(C(=O)c1ccccc1)C2`, the Percent Effect is -1.33% in assay [1]; -52% in [2]; -0.526% in assay [3]; 9.67% in [4]; -4.63% in the assay on Trypanosoma cruzi; 0.645% in assay [5]. In addition, the Percent Effect is -1.22% in assay [6]; 11.1% in the assay listed under Homo sapiens; -79.4% in [7]; -147% in assay [8]; -6.34% in assay [9].
For `COCCCN1CCC(NC(=O)C(C)C)CC1`, the Percent Effect in assay [1] was -6.61%; in assay [2], -2.74%; in assay [3] it was -0.488%; in [4], -2.06%; in the assay with Trypanosoma cruzi, -5.16%; in assay [5], -2%. The Percent Effect is 6.76% in [6]; 24.5% in the assay listed under Homo sapiens; 0% in assay [7]; -1.24% in [8]; -2.64% in assay [9].
For the compound `O=C(Nc1cn[nH]c1)c1ccc(O)nc1`, the Percent Effect in assay [1] was -0.619%; in [2] it was 13.2%; in assay [3] it was 4.46%; in [4], 12.7%; in the assay with Trypanosoma cruzi, 2.82%; in assay [5], -0.766%. Also, the Percent Effect in assay [6] is 5.68%; in the assay filed under Homo sapiens, 1.45%; in assay [7], 8.33%; in assay [8], 21.9%; in assay [9], -8.54%.
`CCN1CCOC(CNCc2ccccn2)C1` (stereo not drawn): the Percent Effect is -1.35% in assay [1]; 0% in assay [2]; -15.7% in assay [3]; 4.04% in assay [4]; 7.19% in the assay on Trypanosoma cruzi; 1.8% in assay [5]. Also, the Percent Effect was -3.64% in [6]; -4.24% in the assay listed under Homo sapiens; 8.37% in assay [7]; 16.1% in assay [8]; -1.88% in assay [9].
Consider `CC(C)n1ncc2c1NC(=O)CSC2C(C)(C)C` (stereo not drawn), for which the Percent Effect in assay [1] is -4%; in assay [2], 17.3%; in [3], -3.06%; in assay [4], 7.25%; with Trypanosoma cruzi, 3.14%; in [5], -3.7%. Besides, the Percent Effect in assay [6] is 8.69%; in the assay filed under Homo sapiens, 8.09%; in [7], 5.29%; in [8] it was 12.8%; in assay [9] it was -8.28%.
On to `CC(C)Cc1noc(CN2CCN(CCO)CC2)n1`, for which the Percent Effect in assay [1] is -0.954%; in [2] it was 10.5%; in assay [3], 1.51%; in assay [4], -0.0672%; with Trypanosoma cruzi, -2.07%; in [5], 0.766%. For the same compound, the Percent Effect in assay [6] was 12%; in the assay listed under Homo sapiens, 11.2%; in assay [7] it was 3.43%; in [8], 9.76%; in [9], -8.48%.
Regarding `O=C1OCCN1CCOc1nc(-c2ccccc2Cl)no1`, the Percent Effect in [1] was -6.78%; in assay [2] it was 16.4%; in assay [3], -3.77%; in [4] it was 15.8%; in the assay on Trypanosoma cruzi, 4.7%; in assay [5], 8.64%. Besides, the Percent Effect in assay [6] was 12.1%; in the assay listed under Homo sapiens, 7.15%; in assay [7] it was 5.38%; in assay [8] it was 12.5%; in assay [9], -6.2%.
On to `Cc1ccc(NC(=O)Nc2cnc(N3CCN(C)CC3)nc2)c(Cl)c1`, for which the Percent Effect in [1] is -1.85%; in assay [2], 13%; in [3], 2.69%; in assay [4], 2.29%; with Trypanosoma cruzi, 2.27%; in [5], -5.81%. In addition, the Percent Effect in [6] was 5.22%; in the assay listed under Homo sapiens, 6.92%; in assay [7], 6.35%; in assay [8], 11.5%; in assay [9], -9.57%.
